According to paper PMC5540273 (PLoS ONE, 2017):

tested on: PDGFRB; conditions: concentration: 1 μM, replicates: in singlicate; n = 1
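Further: KINOMEscan kinase panel screen.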

Compound	%Inh
FC(F)(F)c1ccc(/C=C/c2cncnc2Nc2ccc3[nH]c(Cc4ccccc4)nc3c2)cc1 [GW709199]	0%
COc1ccc(Nc2nccc(NCCNC(=O)c3cc4ccccc4s3)n2)cc1 [GSK1379896]	15%
Cl.Cl.NCC(NCc1ccc(-c2ccnc3[nH]ccc23)s1)c1ccccc1 (stereo not shown) [GSK1321565]	44%
O=C(Nc1cccc(-c2nn3ncccc3c2-c2ccnc(Nc3ccccc3)n2)c1)c1c(F)cccc1F [GSK198271]	100%
Cn1cc(-c2ccc3c(c2)CCN3C(=O)Cc2cccc(F)c2)c2c(N)ncnc21 [GSK2603358]	99.8%
Nc1ncc(-c2cccnc2)c2scc(-c3ccc4c(c3)CCN4C(=O)Cc3ccccc3)c12 [GSK683281]	94.3%
COC(=O)Nc1nc2cc(Oc3ccc(NC(=O)Nc4cc(C(F)(F)F)ccc4F)cn3)ccc2[nH]1.Cl.Cl [GW681170]	99.8%
CCn1c(-c2nonc2N)nc2c(C#CC(C)(C)O)nc(OC[C@H](N)c3ccccc3)cc21 [GSK943949]	5%
COc1ccc(Nc2nccc(N3CCC(NC(=O)Nc4cccc(OC)c4)C3)n2)cc1 (stereo not shown) [GSK1379742]	23%
O=C(Nc1cccc(Oc2ccc3nc(NC(=O)C4CC4)cn3n2)c1)c1ccccc1C(F)(F)F	100%
Fc1ccc(-c2ncn(C3CCNCC3)c2-c2ccnc(Oc3ccc(-c4ccccc4)cc3)n2)cc1 [SB-245391]	12%
CC(=O)Nc1nc2cnc(Nc3cc(NC(=O)c4cccc(C5(C#N)CC5)c4Cl)ccc3C)nc2s1	100%
Clc1ccc(-c2nn3ncccc3c2-c2ccnc(Nc3ccc4c(c3)OCCO4)n2)cc1 [GW829116]	99.9%
O=C(Nc1ccccc1F)NC1CCN(c2ccnc(Nc3ccc(F)cc3)n2)CC1 [GSK1379800]	11%
c1ccc(-c2cnc3nccnn23)cc1 [AH20685]	23%
COc1cc2c(cc1OCCN1CCNCC1)ncc1c3ccc(C#N)cc3[nH]c21	89%

Compound	%Inh
COc1cccc(C2=C(Nc3ccc(Cl)c(C(=O)O)c3)C(=O)NC2=O)c1 [SB-390769]	5%
O=C(O)C(F)(F)F.O=C(O)C(F)(F)F.O=c1[nH]ccc2nc(N[C@@H]3CCCNC3)nc(Nc3ccc(S(=O)(=O)N4CCOCC4)cc3)c12 [GSK2177277]	100%
COc1cccc(NC(=O)NC2CCN(c3ccnc(Nc4cc(OC)c(OC)c(OC)c4)n3)C2)c1 (stereo not shown) [GSK1379763]	83%
O=c1[nH]cc(-c2ccc(N3CCOCC3)cc2)c2sc(-c3cn[nH]c3)cc12 [GSK2276055]	63%
Nc1ncc(-c2ccc3nccc(-c4ccncc4)c3c2)cc1S(=O)(=O)N1CCOCC1 [GSK1627798]	13%
Cl.c1ccc(-c2ccc3c(Nc4ccc5[nH]ncc5c4)ccnc3c2)nc1 [GW440137]	89%
Cc1ccc(C)c(NC(=O)NC2CCN(c3ccnc(Nc4ccc(F)cc4)n3)C2)c1 (stereo not shown) [GSK1379720]	4%
Cl.Cl.NCC(NC(=O)c1cc(-c2ccccc2)c(-c2ccnc3[nH]ccc23)s1)c1ccccc1 (stereo not shown) [GSK1321561]	45%
Cc1occc1-c1ncc(OC[C@@H](N)Cc2c[nH]c3ccccc23)cc1-c1ccc2[nH]nc(C)c2c1.O=C(O)C(F)(F)F [GSK682037]	81%
CN(c1ccc(NC(=O)Nc2cc(C(F)(F)F)ccc2F)cc1)c1ccnc(Nc2ccc(S(N)(=O)=O)cc2)n1 [GW809893]	99.9%
CC(C)c1nc(-c2cccc(NS(=O)(=O)c3c(F)cccc3F)c2F)c(-c2ccnc(Nc3ccc(N4CCOCC4)nc3)n2)s1 [GSK2008607]	100%
Cc1cccc(Nc2nc(N[C@H]3CCNC3)ncc2C(N)=O)c1.Cl [GSK2197149]	89%
COc1cccc(C(=O)Nc2cccc(Oc3ccc4nc(NC(=O)C5CC5)cn4n3)c2)c1	100%
Cl.c1ccc(-c2ccc3c(Nc4ccc5[nH]ccc5c4)ccnc3c2)nc1 [GW440138]	99.9%
CC(=O)N1CCN(c2ccc(Nc3nccc(-c4sc(C(C)C)nc4-c4cccc(NS(=O)(=O)c5cccc(Cl)c5)c4)n3)cn2)CC1 [GSK1660437]	99%
